40 molecules from the supplement of paper PMC4206461 can be followed below.

The subject of the test is Pseudomonas aeruginosa PA14 dppA1-A5 penta mutant + pBBR5.DppA1 (PA14_58350). Nature of the test: respiration area under curve with compound as sole nitrogen source, 24 h (OmniLog AUC (arbitrary units)); higher = more respiration / better utilisation as nitrogen source, active = 2000 or more. The procedure: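 Biolog Phenotype MicroArray plates PM6-PM8: each di/tripeptide is the sole nitrogen source. Tetrazolium reduction was read in the OmniLog for 24 h at 37°C and summarised as area under the respiration curve (arbitrary units). Values below 2000 count as no respiration. Strain is the SBP penta mutant complemented with DppA1 on a plasmid under its native promoter. Lys/His/Cys peptides are excluded.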
As for `CC[C@H](C)[C@H](N)C(=O)N1CCC[C@H]1C(=O)O` (plate: PM6), the “respiration area under curve” value was 5060 (active).

As to `CC(C)[C@H](N)C(=O)N[C@@H](CCC(N)=O)C(=O)O` (plate: PM8), the “respiration area under curve” value was 7140 (active).

Consider `CC(C)[C@H](N)C(=O)N[C@@H](CC(=O)O)C(=O)O` (plate: PM7), for which the “respiration area under curve” value was 6440 (active).

Turning to `CSCCC(N)C(=O)NC(CCCN=C(N)N)C(=O)O` (stereo not given) (plate: PM7), the “respiration area under curve” value is 13200 (active).

`N[C@@H](Cc1ccccc1)C(=O)N[C@@H](CCC(=O)O)C(=O)O` (plate: PM8): the “respiration area under curve” value was 2880 (active).

Turning to `N[C@@H](Cc1ccc(O)cc1)C(=O)N[C@@H](Cc1ccccc1)C(=O)O` (plate: PM7), the “respiration area under curve” value was 6470 (active).

Take `C[C@@H](O)[C@H](N)C(=O)N[C@@H](CCCN=C(N)N)C(=O)O` (plate: PM7): the “respiration area under curve” value is 14200 (active).

For `CSCC[C@H](NC(=O)CN)C(=O)O` (plate: PM6), the “respiration area under curve” value was 50.7 (inactive).

Turning to `NC(=O)CC[C@H](NC(=O)[C@@H](N)CO)C(=O)O` (plate: PM8), the “respiration area under curve” value is 7790 (active).

As for `O=C(O)CC(NC(=O)C1CCCN1)C(=O)O` (stereo not given) (plate: PM7), the “respiration area under curve” value was 2970 (active).

`C[C@H](NC(=O)[C@@H](N)CCC(=O)O)C(=O)O` (plate: PM8): the “respiration area under curve” value was 7690 (active).

With `C[C@H](N)C(=O)N[C@@H](Cc1ccccc1)C(=O)O` (plate: PM6), the “respiration area under curve” value is 6990 (active).

Regarding `NCC(=O)NCC(=O)O` (plate: PM6), the “respiration area under curve” value was 2050 (active).

Turning to `CC(C)[C@H](NC(=O)[C@@H](N)Cc1ccccc1)C(=O)O` (plate: PM8), the “respiration area under curve” value was 5720 (active).

In the case of `N[C@@H](Cc1ccc(O)cc1)C(=O)N[C@@H](CCC(=O)O)C(=O)O` (plate: PM7), the “respiration area under curve” value was 4690 (active).

Take `CC[C@H](C)[C@H](NC(=O)[C@H](C)N)C(=O)O` (plate: PM8): the “respiration area under curve” value was 7110 (active).

Turning to `NC(N)=NCCC[C@H](N)C(=O)N[C@@H](CO)C(=O)O` (plate: PM6), the “respiration area under curve” value was 7830 (active).

For the molecule `N[C@@H](CCC(=O)O)C(=O)N[C@@H](Cc1c[nH]c2ccccc12)C(=O)O` (plate: PM6), the “respiration area under curve” value was 1820 (inactive).

On to `CC(C)[C@H](N)C(=O)N[C@@H](Cc1ccc(O)cc1)C(=O)O` (plate: PM7), for which the “respiration area under curve” value was 7120 (active).

`CC(C)C[C@H](N)C(=O)N[C@H](C(=O)O)C(C)C` (plate: PM7): the “respiration area under curve” value is 10300 (active).

As to `N[C@@H](CC(=O)O)C(=O)NCC(=O)O` (plate: PM8), the “respiration area under curve” value was 2620 (active).

With `CC(C)C[C@H](NC(=O)[C@@H](N)CC(=O)O)C(=O)O` (plate: PM6), the “respiration area under curve” value is 984 (inactive).

With `CC[C@H](C)[C@H](NC(=O)CNC(=O)CN)C(=O)O` (plate: PM8), the “respiration area under curve” value is 2430 (active).

Turning to `C[C@H](N)C(=O)N[C@@H](Cc1ccc(O)cc1)C(=O)O` (plate: PM6), the “respiration area under curve” value was 5920 (active).

As to `CC[C@H](C)[C@H](NC(=O)[C@@H](N)CC(C)C)C(=O)O` (plate: PM6), the “respiration area under curve” value was 3910 (active).

For the molecule `N[C@@H](Cc1ccccc1)C(=O)NCC(=O)O` (plate: PM7), the “respiration area under curve” value was 6420 (active).

For `NC(CO)C(=O)NC(CCC(=O)O)C(=O)O` (stereo not given) (plate: PM8), the “respiration area under curve” value is 3950 (active).

As to `NC(=O)CC[C@H](NC(=O)[C@@H](N)Cc1ccc(O)cc1)C(=O)O` (plate: PM7), the “respiration area under curve” value is 12100 (active).

Consider `C[C@@H](O)[C@H](NC(=O)CN)C(=O)O` (plate: PM6), for which the “respiration area under curve” value was 2750 (active).

For the molecule `CC(C)C[C@H](N)C(=O)NCC(=O)NCC(=O)O` (plate: PM8), the “respiration area under curve” value was 8090 (active).

For `CC(C)C[C@H](NC(=O)[C@@H](N)CC(C)C)C(=O)O` (plate: PM6), the “respiration area under curve” value was 1870 (inactive).

Consider `C[C@@H](O)[C@H](N)C(=O)N[C@@H](CC(=O)O)C(=O)O` (plate: PM8), for which the “respiration area under curve” value is 3640 (active).

As to `C[C@@H](NC(=O)CN)C(=O)O` (plate: PM8), the “respiration area under curve” value was 3490 (active).

With `C[C@@H](N)C(=O)NCC(=O)NCC(=O)O` (plate: PM8), the “respiration area under curve” value is 46.7 (inactive).

Turning to `CC(C)CC(N)C(=O)NC(Cc1c[nH]c2ccccc12)C(=O)O` (stereo not given) (plate: PM7), the “respiration area under curve” value was 8370 (active).

As for `N[C@@H](Cc1c[nH]c2ccccc12)C(=O)N[C@@H](CO)C(=O)O` (plate: PM7), the “respiration area under curve” value was 2890 (active).

For the molecule `NC(=O)CC[C@H](NC(=O)[C@@H](N)CCCN=C(N)N)C(=O)O` (plate: PM6), the “respiration area under curve” value is 8870 (active).

With `CC[C@H](C)[C@H](N)C(=O)N[C@@H](CCC(N)=O)C(=O)O` (plate: PM6), the “respiration area under curve” value was 5000 (active).

With `C[C@H](N)C(=O)N[C@@H](CC(N)=O)C(=O)O` (plate: PM6), the “respiration area under curve” value was 7840 (active).

As to `O=C(O)[C@@H]1CCCN1C(=O)[C@@H]1CCCN1` (plate: PM7), the “respiration area under curve” value was 8180 (active).
